biological target: DHX35; experiment: pooled miR-30 sensor sort-seq; sequence = guide strand; details: shRNA
Further: reference of the scale not given here.

Sequence	sensor-assay potency score (higher = more potent)
TAGACTGAGGCAACTTGTCAAA	-1.05
TAGGCGACAGTCTTTGTCCAGA	-0.612
TTGTAAACAACCGTTGTCCCAG	-0.562
TAAGGGTTGTAAACAACCGTTG	-0.768
TAGATAAAAGATATCCACCGGA	-0.104

biological target: DICER1; experiment: as above; details: shRNA

Sequence	sensor-assay potency score (higher = more potent)
TTGACCAAGAACACCGTCCTTT	0.276
TTATTCTTGAATCTGTAGTTGA	0.19
TTTTCTTTACAAAAGCTCCTGA	0.34
TGTAACTTCGACCAACACCTTT	-0.933
TTAAAGTAGAATCTCTTTCTTT	0.229
TATAAATCTGATATGTTCCTGA	0.759
TTCCACAGTGACTCTGACCTTC	0.615
TAGATTGAACATAGGATCGATA	-1.08
TTATTTTGTCTGTATCCGCTAA	-0.197
TTAGATTGAACATAGGATCGAT	0.532
TTTGATTGTAAGAAAGACCATT	-0.387
TTGTTTTATAATATTCTGCAAA	-0.989

biological target: DIRAS3; experiment: as above; details: shRNA

Sequence	sensor-assay potency score (higher = more potent)
TTACAGTCCAAACAACAGCACA	-1.35
TTGCCGTCGCCACTCTTGCTGT	-1.2
TTGTCAAGCAGCTTCTCAGTGG	-0.353
TTGTTACCTTTGATCTTGCAGA	-0.643
TAACATAGTGAAATGAGTCCAC	0.953
TACATCATGCTACATTTTGTTC	-1.42
TTCCACTCCATCGCACAGGTGG	-0.748
TTTAAATACATCATGCTACATT	-0.644
TATACGTATTGACAACATGGAT	-1.16
TAATCTCTGATCTTCCTGTGGG	0.371
TACTTTAAATACATCATGCTAC	-0.338

biological target: DLAT; experiment: as above; details: shRNA

Sequence	sensor-assay potency score (higher = more potent)
TATCTGTGAAGACACCTGTAGG	-1.1
TTTTTCTACAATGATACAGAGT	-0.634
TATCTTATTAAGTTCTTTCCGT	0.0125
TTGATTGCATTAATCGCTGTGC	0.199
TTTAAATCTGTTACTTCGGTTG	-0.374
TTGTCTTATAACTGTGTCCATC	-1.31
TCTTTTTCTACAATGATACAGA	-0.772
TAGGTGTGATGAGTCCTGCAGG	-0.602
TTTTAAATCTGTTACTTCGGTT	-0.836
TTGCTGATTGGGATATCTGTGA	-0.131
TTCTCTACTGCCAACTTCTTTG	-0.772
TTTCTCTACTGCCAACTTCTTT	-1.09
